Assay [1] addresses T1, Tyrosine-protein phosphatase non-receptor type substrate 1 (Homo sapiens) + Leukocyte surface antigen CD47 (Homo sapiens) (UniProt P78324+Q08722). As to the kind of experiment: CD47-SIRPalpha protein protein interaction - HTRF assay qHTS validation (AID 1347058; active means well fitted curve in the direction sought with a large enough effect in the signal ratio, not every such curve was filed as active; the % refers to the signal ratio; further: series mostly up to about 38 µM). In a few lines: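 TR-FRET read (Ch1/Ch2 ratio) of soluble extracellular CD47 and Avi-biotinylated SIRPalpha domains in PBS pH 7.4 with 0.05% IGEPAL; 7-point compound titration. Sequential 30 min room-temperature steps; non-biotinylated SIRPalpha as control inhibitor.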
Background: TR-FRET usually uses a lanthanide donor and a delayed reading to cut background.

Assay [2] concerns the target T1, Tyrosine-protein phosphatase non-receptor type substrate 1 (Homo sapiens) + Leukocyte surface antigen CD47 (Homo sapiens). As to the kind of experiment: CD47-SIRPalpha protein protein interaction - Alpha assay qHTS validation (AID 1347059).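 Further: bead proximity luminescence from CD47 binding SIRPalpha after compound preincubation with SIRPalpha.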 Further: potency means the concentration at half of the fitted maximal effect. In a few lines:
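Soluble extracellular domains: Avi-tag biotinylated SIRPalpha (25 nM) preincubated 30 min RT with compound, then 6His-CD47 (12.5 nM) 30 min; Ni-NTA acceptor and streptavidin donor beads (10 ug/mL) 30 min, AlphaScreen read. PBS pH 7.4, 0.05% IGEPAL.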
In general terms: Quantitative high-throughput screening tests each substance at several concentrations.

In assay [3] the target is Parathyroid hormone/parathyroid hormone-related peptide receptor (Homo sapiens) (UniProt Q03431). As to the kind of experiment: qHTS for PTHR1 Agonists: Optimization Screen against the NCGC LOPAC library (AID 1347079).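 Further: GloSensor cAMP luminescence in HEK-293 GP2 cells expressing human PTHR1 with IBMX.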 In a few lines: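 Compounds were tested across a qHTS titration. PTHR1-expressing GP2 cells report cAMP rises via GloSensor luminescence after 1 hr compound exposure at 37C with IBMX present.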
Parathyroid hormone/parathyroid hormone-related peptide receptor (Homo sapiens), sequence (Q03431 whole entry, looked up): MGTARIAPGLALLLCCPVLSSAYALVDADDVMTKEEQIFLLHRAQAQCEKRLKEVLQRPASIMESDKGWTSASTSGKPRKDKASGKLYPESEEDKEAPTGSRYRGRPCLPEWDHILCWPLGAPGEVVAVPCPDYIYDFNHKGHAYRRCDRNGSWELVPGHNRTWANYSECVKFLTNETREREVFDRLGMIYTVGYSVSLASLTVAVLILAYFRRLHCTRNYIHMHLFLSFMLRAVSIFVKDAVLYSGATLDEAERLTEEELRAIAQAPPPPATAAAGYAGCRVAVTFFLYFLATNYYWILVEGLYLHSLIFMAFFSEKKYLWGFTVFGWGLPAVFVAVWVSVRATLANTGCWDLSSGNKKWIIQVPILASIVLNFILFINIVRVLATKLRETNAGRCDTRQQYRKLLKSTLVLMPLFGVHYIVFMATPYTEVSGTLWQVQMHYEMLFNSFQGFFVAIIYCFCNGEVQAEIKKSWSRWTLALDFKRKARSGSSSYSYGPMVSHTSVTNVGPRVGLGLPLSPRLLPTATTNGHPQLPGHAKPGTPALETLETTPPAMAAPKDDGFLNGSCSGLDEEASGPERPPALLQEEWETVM

A short description of assay [4]: qHTS of pediatric cancer cell lines to identify multiple opportunities for drug repurposing: Primary screen for TC32 cells (AID 1347089). Further: nearly all actives have a fitted effect of over 60% in size. In a few lines:
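In the primary qHTS, MIPE compounds were tested at 11 concentrations (0.78 nM to 46 µM) and NPC compounds at 8 (0.59 nM to 46 µM) on TC32 cells for 48 h. CellTiter-Glo luminescence gave viability.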

A short description of assay [5]: qHTS of pediatric cancer cell lines to identify multiple opportunities for drug repurposing: Primary screen for SJ-GBM2 cells (AID 1347091). Further: potency means the concentration at half of the fitted maximal effect. In a few lines: (§1)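 Eight- or eleven-point concentration series, 48 h treatment at 37 degrees C in growth media; readout CellTiter-Glo luminescence. Potency and efficacy were taken from the concentration-response curves.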
The nature of assay [6]: qHTS of pediatric cancer cell lines to identify multiple opportunities for drug repurposing: Primary screen for A673 cells (AID 1347092). Further: nearly all actives have a fitted effect of over 45% in size. Further: potency means the concentration at half of the fitted maximal effect. In a few lines: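 48 h compound exposure, A673, 500-1,000 cells/well, 37 degrees C/5% CO2. MIPE: 11-point, 0.78 nM-46 µM; NPC: 8-point, 0.59 nM-46 µM (final). Readout CellTiter-Glo luminescence after 15 min RT.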
A short description of assay [7]: qHTS of pediatric cancer cell lines to identify multiple opportunities for drug repurposing: Primary screen for SK-N-MC cells (AID 1347093). Further: potency means the concentration at half of the fitted maximal effect. In a few lines:
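Metabolically active cells were quantified by ATP-dependent luminescence (CellTiter-Glo, 15 min at room temperature) following 48 h treatment. Cells had been plated at 500-1,000 per well and settled for 5 h beforehand.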

A short description of assay [8]: qHTS of pediatric cancer cell lines to identify multiple opportunities for drug repurposing: Primary screen for BT-37 cells (AID 1347094). Further: potency means the concentration at half of the fitted maximal effect. In a few lines: (§2)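 500-1,000 cells/well; 5 h pre-incubation 37 °C/5% CO2; compound pinned; 48 h; CellTiter-Glo, 15 min RT; luminescence. MIPE 11-pt from 0.78 nM, NPC 8-pt from 0.59 nM final. Bortezomib 2.3 µM final as positive control.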

Assay [9] can be described thus: qHTS of pediatric cancer cell lines to identify multiple opportunities for drug repurposing: Primary screen for Saos-2 cells (AID 1347097). Further: nearly all actives have a fitted effect of over 40% in size. Further: potency means the concentration at half of the fitted maximal effect. In a few lines:
as §2

Assay [10] can be described thus: qHTS of pediatric cancer cell lines to identify multiple opportunities for drug repurposing: Primary screen for SK-N-SH cells (AID 1347098). Further: nearly all actives have a fitted effect of over 65% in size. Further: potency means the concentration at half of the fitted maximal effect. In a few lines:
(§3)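 Cells (500-1,000/well) rested 5 h, then received compounds for 48 h; metabolically active cells were measured by CellTiter-Glo luminescence. Final concentrations spanned up to 46 µM (MIPE, 11-point) or 0.59 nM-46 µM (NPC, 8-point) in primary screens, 11-point in follow-ups.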

The nature of assay [11]: qHTS of pediatric cancer cell lines to identify multiple opportunities for drug repurposing: Primary screen for LAN-5 cells (AID 1347100). Further: potency means the concentration at half of the fitted maximal effect. In a few lines:
(§4)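 Cells (500-1,000/well) in growth media were settled 5 h at 37 degrees C, then given compounds for 48 h. Viability was read as CellTiter-Glo luminescence. Primary runs used MIPE at 11 points (0.78 nM-46 µM) and NPC at 8 points (0.59 nM-46 µM); follow-ups used 11 points.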

Assay [12] is described as follows: qHTS of pediatric cancer cell lines to identify multiple opportunities for drug repurposing: Primary screen for Rh18 cells (AID 1347102). Further: nearly all actives have a fitted effect of over 65% in size. Further: potency means the concentration at half of the fitted maximal effect. In a few lines: as §4
A short description of assay [13]: qHTS of pediatric cancer cell lines to identify multiple opportunities for drug repurposing: Primary screen for OHS-50 cells (AID 1347103). Further: nearly all actives have a fitted effect of over 40% in size. Further: potency means the concentration at half of the fitted maximal effect. In a few lines: as §3
The nature of assay [14]: qHTS of pediatric cancer cell lines to identify multiple opportunities for drug repurposing: Primary screen for RD cells (AID 1347104). Further: nearly all actives have a fitted effect of over 55% in size. In a few lines: as §2
The nature of assay [15]: qHTS of pediatric cancer cell lines to identify multiple opportunities for drug repurposing: Primary screen for DAOY cells (AID 1347090). Further: nearly all actives have a fitted effect of over 55% in size. Further: potency means the concentration at half of the fitted maximal effect. In a few lines:
as §1

A short description of assay [16]: qHTS of pediatric cancer cell lines to identify multiple opportunities for drug repurposing: Primary screen for NB-EBc1 cells (AID 1347095). Further: potency means the concentration at half of the fitted maximal effect. In a few lines:
as §2

Assay [17] can be described thus: qHTS of pediatric cancer cell lines to identify multiple opportunities for drug repurposing: Primary screen for U-2 OS cells (AID 1347096). Further: nearly all actives have a fitted effect of over 50% in size. In a few lines: as §4
Assay [18] is described as follows: qHTS of pediatric cancer cell lines to identify multiple opportunities for drug repurposing: Primary screen for NB1643 cells (AID 1347099). Further: nearly all actives have a fitted effect of over 50% in size. Further: potency means the concentration at half of the fitted maximal effect. In a few lines: as §2
A short description of assay [19]: qHTS of pediatric cancer cell lines to identify multiple opportunities for drug repurposing: Primary screen for BT-12 cells (AID 1347101). Further: nearly all actives have a fitted effect of over 25% in size. Further: potency means the concentration at half of the fitted maximal effect. In a few lines:
as §3

Assay [20] in a line: qHTS of pediatric cancer cell lines to identify multiple opportunities for drug repurposing: Primary screen for MG 63 (6-TG R) cells (AID 1347105). Further: nearly all actives have a fitted effect of over 50% in size. In a few lines: as §2

Values without a mark were called inactive. Records with an inconclusive call do not appear. Active and inactive are the calls of the source. Unless noted, the call rests on the fitted dose curve; in most records, active means well fitted curve in the direction sought with a large enough effect; inconclusive means small, poorly fitted or top-dose-only effect, or another doubt; inactive means no such curve, though single readings can be large; an effect the other way counts as inactive or inconclusive.

T1 sequence (P78324 whole entry, looked up, the tested form may be a part): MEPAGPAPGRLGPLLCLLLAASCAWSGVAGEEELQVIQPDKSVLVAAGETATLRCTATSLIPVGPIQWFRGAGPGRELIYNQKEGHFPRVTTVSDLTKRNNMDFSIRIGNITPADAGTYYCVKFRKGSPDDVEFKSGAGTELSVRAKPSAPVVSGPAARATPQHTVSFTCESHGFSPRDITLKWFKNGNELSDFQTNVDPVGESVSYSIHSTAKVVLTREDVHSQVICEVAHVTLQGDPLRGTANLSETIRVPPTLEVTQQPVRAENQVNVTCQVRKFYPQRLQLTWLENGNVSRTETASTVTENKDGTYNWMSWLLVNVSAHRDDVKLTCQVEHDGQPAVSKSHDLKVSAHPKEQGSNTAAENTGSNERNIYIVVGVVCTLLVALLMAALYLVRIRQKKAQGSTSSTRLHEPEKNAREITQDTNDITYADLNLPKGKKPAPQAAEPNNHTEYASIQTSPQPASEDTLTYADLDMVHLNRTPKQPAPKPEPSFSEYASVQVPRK
T1 sequence (Q08722 whole entry, looked up, the tested form may be a part): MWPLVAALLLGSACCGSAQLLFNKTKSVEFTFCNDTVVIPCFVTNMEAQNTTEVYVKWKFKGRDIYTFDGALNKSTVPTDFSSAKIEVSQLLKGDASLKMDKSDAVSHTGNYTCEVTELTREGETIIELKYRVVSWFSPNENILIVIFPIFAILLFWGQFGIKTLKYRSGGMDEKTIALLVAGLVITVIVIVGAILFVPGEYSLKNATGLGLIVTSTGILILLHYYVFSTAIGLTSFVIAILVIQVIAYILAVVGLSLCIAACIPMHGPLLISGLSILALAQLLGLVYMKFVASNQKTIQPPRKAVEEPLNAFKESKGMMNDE

With `COc1ccccc1N1CCN(CCN(C(=O)C2CCCCC2)c2ccccn2)CC1`, the outcome in assay [1] and in assay [3] was inactive. In addition, the Potency result in [2], in assay [4], in assay [5], in assay [6], in assay [7] and in [8] was “inactive” in each case. Further, the Potency result in [9], in assay [10], in [11], in assay [12], in [13] and in assay [14] was “inactive” each time.

Turning to `CN(C)C(=O)[C@H](O)[C@H](Cc1ccccc1)NC(=O)c1cc2cc(Cl)ccc2[nH]1`, in assay [1], the result was inactive. Further, the Potency result in assay [2], in [8], in assay [17], in [11] and in assay [13] was “inactive” in each case. The Potency in assay [15] is 7.43 µM (active); in assay [5], 4.69 µM (active); in assay [6], 5.9 µM (active); in assay [7], 1.18 µM (active); in [16] it was 3.32 µM (active).

Turning to `O=c1c(O)c(-c2ccc(O)cc2O)oc2cc(O)cc(O)c12`, the Potency in assay [2] was 1.85 µM (active). Also, the outcome in [3] was inactive. Besides, the Potency entry in assay [4], in assay [15], in assay [5], in assay [6], in assay [7] and in assay [8] was “inactive” each time. For the same compound, the Potency entry in assay [16], in assay [17], in assay [10], in assay [18], in [11] and in assay [19] was “inactive” throughout. Moreover, the Potency entry in assay [12], in assay [13], in [14] and in assay [20] was “inactive” throughout.

Take `O=C1c2ccccc2-c2n[nH]c3cccc1c23`: the Potency result in assay [2] and in assay [4] was “inactive” each time. Besides, in assay [3], the outcome was inactive. Also, the Potency in assay [7] is 2.64 µM (active); in assay [8], 3.43 µM (active); in assay [16], 1.05 µM (active); in assay [10], 5.41 µM (active); in assay [18], 2.96 µM (active); in assay [11], 1.66 µM (active). Also, the Potency in assay [13] is 21.7 µM (active).

`C[C@H](Cc1ccc(O)c(O)c1)[C@@H](C)Cc1ccc(O)c(O)c1`: the result in assay [1] and in assay [3] was inactive. The Potency entry in assay [2] and in [10] was “inactive” each time. For the same compound, the Potency in [7] is 11.8 µM (active); in assay [16], 2.35 µM (active); in assay [9], 29.6 µM (active); in assay [18], 14.8 µM (active); in [11], 10.5 µM (active); in assay [19], 15.3 µM (active). In assay [12], the Potency was 18.7 µM (active).

Consider `Clc1ccc2c(N3CCN(CCCN4CCN(c5ccnc6cc(Cl)ccc56)CC4)CC3)ccnc2c1`, for which the result in [1] was inactive. The Potency result in [2], in [4], in assay [15], in assay [6], in assay [7] and in [8] was “inactive” each time. Besides, the Potency entry in [9], in assay [10], in assay [18], in assay [11], in assay [19] and in assay [12] was “inactive” in each case. Moreover, the Potency entry in assay [14] was “inactive”.

Turning to `COc1cc2c(cc1OC)C1CC(=O)C(CC(C)C)CN1CC2` (stereo not given), the result in [1] and in assay [3] was inactive. The Potency entry in [2], in assay [4], in assay [15], in assay [6], in [7] and in assay [8] was “inactive” in each case. The Potency result in [17], in [9], in [10], in assay [18], in assay [11] and in assay [19] was “inactive” in each case. In addition, the Potency result in [12], in [13], in assay [14] and in [20] was “inactive” each time.

For `CC(=O)N1CCN(c2ccc(OC[C@H]3CO[C@](Cn4ccnc4)(c4ccc(Cl)cc4Cl)O3)cc2)CC1`, the result in assay [1] and in assay [3] was inactive. Besides, the Potency entry in [4], in assay [10] and in [18] was “inactive” in each case. Besides, the Potency in assay [7] is 23.5 µM (active); in [9] it was 33.2 µM (active); in assay [11], 18.7 µM (active); in assay [19], 24.3 µM (active).

For the origin of these results see PubChem BioAssay (NCATS).
